Measured values as given in PubChem BioAssay (Tox21).
Records with an inconclusive call do not appear. Activity calls are given as the source filed them. Unless noted, the call rests on the fitted dose curve; in most records, active means well fitted curve in the direction sought with a large enough effect in the repeat runs; inconclusive means weak or mixed curves; inactive means no such curve, though single readings can be large; an effect the other way counts as inactive or inconclusive.

Tests used:
[1] = qHTS assay for small molecule agonists of the p53 signaling pathway (AID 651631; calls by dose curve; further: nearly all actives have a fitted effect of over 15% in size)
Outline: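 HCT-116 cells carrying a stable p53 response element–beta-lactamase reporter were plated, rested 5 h at 37 °C, then exposed to compound in DMSO for 16 h at 37 °C; reporter activity was read as FRET substrate fluorescence after 2 h at room temperature.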

[2] = qHTS assay for small molecules that induce genotoxicity in human embryonic kidney cells expressing luciferase-tagged ATAD5 (AID 651632); further: nearly all actives have a fitted effect of over 15% in size
Outline: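 Genotoxicity read-out via ATAD5-luciferase: HEK293T cells, 16 hr compound incubation at 37C, Amplite detection.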

[3] = qHTS assay for small molecule agonists of the p53 signaling pathway - cell viability (AID 651633; calls by dose curve; further: nearly all actives have a fitted effect of over 30% in size)
Outline: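 p53RE-bla cells were treated with compound for 16 hours at 37 C. Cytotoxicity was then measured as CellTiter-Glo luminescence after 30 min at room temperature.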

[4] = qHTS assay for small molecules that induce genotoxicity in human embryonic kidney cells expressing luciferase-tagged ATAD5 - cell viability (AID 651634; calls by dose curve; further: nearly all actives have a fitted effect of over 25% in size)
Outline: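 Live-cell protease activity (CellTiter-Fluor, fluorescence) indicates viability. HEK293T cells with luciferase-tagged ATAD5; 15.5 hr compound treatment at 37C.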

[5] = qHTS assay for small molecule disruptors of the mitochondrial membrane potential - cell viability (AID 720634; calls by dose curve;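 further: human HepG2 liver cancer cells; nearly all actives have a fitted effect of over 20% in size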)
Outline: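 Human hepatoma HepG2 cells were treated for 1 hr with test chemicals, then given m-MPI dye and CellTiter-Glo. Cell viability reflects luminescence proportional to cellular ATP.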

[6] = qHTS assay for small molecule disruptors of the mitochondrial membrane potential (AID 720635)
Outline: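 HepG2 cells exposed to compound 1 hr at 37C, then Mito-MPS dye 30 min. Ratio read of aggregate (540/590 nm) versus monomer (490/535 nm) fluorescence.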

[7] = qHTS assay to test for compound auto fluorescence at 590 nm (red) in HepG2 cells (AID 720674)
Outline: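 Seeding: 2,000 HepG2 cells/well, MEM/10% FBS, overnight 37 C. Dosing: compound vs DMSO. Incubation: 1 hr, 37 C, 5% CO2. Read: fluorescence 540 ex/590 em, Rose Bengal sodium as red reference.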

[8] = qHTS assay to test for compound auto fluorescence at 535 nm (green) in HepG2 cells (AID 720675)
[9] = qHTS assay to test for compound auto fluorescence at 460 nm (blue) in HEK293 cells (AID 720678)
Outline: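 Intrinsic compound fluorescence is recorded in live HEK293 cultures after overnight incubation at 37C, 5% CO2, using excitation 405 nm and emission 460 nm. Values are referenced to triamterene.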

[10] = qHTS assay to test for compound auto fluorescence at 590 nm (red) in HEK293 cells (AID 720679)
Outline: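 Red autofluorescence, HEK293 cells: 2,000 cells/well; attach 4-5 hr 37C; add 23 nL cpd or DMSO; incubate o/n 37C 5% CO2; read Ex540/Em590; Rose Bengal sodium reference.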

[11] = qHTS assay to test for compound auto fluorescence at 535 nm (green) in HEK293 cells (AID 720680)
[12] = qHTS assay to test for compound auto fluorescence at 460 nm (blue) in HEK293 cell free culture (AID 720681)
Outline: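 Compounds were added to cell-free DMEM with 10% FBS and fluorescence read directly. The blue channel used 405 nm excitation and 460 nm emission, with triamterene as the reference fluorophore.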

[13] = qHTS assay to test for compound auto fluorescence at 535 nm (green) in HEK293 cell free culture (AID 720682)
Outline: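 Read-out: 485/535 nm fluorescence intensity, calibrated against fluorescein. Medium only (DMEM + 10% FBS, no cells); test compound or DMSO vehicle added by pintool before plate reading.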

[14] = qHTS assay to test for compound auto fluorescence at 590 nm (red) in HEK293 cell free culture (AID 720683)
Outline: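 Cell-free wells of DMEM with 10% FBS received compound, and intrinsic fluorescence was read at excitation/emission 540/590 nm. Values expressed as equivalence to Rose Bengal sodium.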

[15] = qHTS assay to test for compound auto fluorescence at 590 nm (red) in HepG2 cell free culture (AID 720684)
Outline: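 Compounds are added to culture medium (MEM, 10% FBS) lacking cells, then fluorescence is read at excitation 540 nm, emission 590 nm, with Rose Bengal sodium as the equivalency standard.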

[16] = qHTS assay to test for compound auto fluorescence at 460 nm (blue) in HepG2 cell free culture (AID 720685)
Outline: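 Compound (23 nL) or DMSO pinned into cell-free MEM with 10% FBS; blue fluorescence read at 405/460 nm excitation/emission, expressed as auto-fluorescence equivalency to triamterene.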

[17] = qHTS assay to test for compound auto fluorescence at 460 nm (blue) in HepG2 cells (AID 720687)
Outline: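 HepG2 cells in MEM with 10% FBS, attached overnight at 37 C, were exposed to compound or DMSO for 1 hr at 37 C, 5% CO2. Blue fluorescence was read at 405/460 nm, with triamterene as reference fluorophore.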

[18] = molecular target: Glucocorticoid receptor (Homo sapiens) (UniProt P04150); assay: qHTS assay to identify small molecule agonists of the glucocorticoid receptor (GR) signaling pathway (AID 720691; active means well fitted activation curve with a large enough effect in the signal ratio in the repeat runs, not every such curve was filed as active; the % refers to the signal ratio); settings: GR-bla HeLa, beta-lactamase reporter ratio, 18 h; activation: at 62.4 µM (top of the series)
Outline: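 Beta-lactamase reporter activity, read as fluorescence intensity, was measured in GR-bla HeLa cells exposed to compounds for 18 h at 37 C and then loaded with LiveBLAzer B/G FRET substrate for 2 h at room temperature.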

[19] = molecular target: Glucocorticoid receptor (Homo sapiens) (UniProt P04150); assay: qHTS assay to identify small molecule antagonists of the glucocorticoid receptor (GR) signaling pathway (AID 720692; active means well fitted inhibition curve with a large enough effect in the signal ratio in the repeat runs, not every such curve was filed as active; the % refers to the signal ratio)
Outline: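 Fluorescence from cleaved LiveBLAzer B/G FRET substrate reports GRE-driven beta-lactamase in HeLa cells; compounds are tested against 5 nM dexamethasone (final) over 18 h at 37 C, substrate incubation 2 h at room temperature.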

[20] = qHTS assay to test for compound auto fluorescence at 535 nm (green) in HepG2 cell free culture (AID 720686)
On the % scale 0 is the no-effect control and ±100 the full control effect.

Chain of Glucocorticoid receptor (Homo sapiens) (P04150 whole entry, looked up): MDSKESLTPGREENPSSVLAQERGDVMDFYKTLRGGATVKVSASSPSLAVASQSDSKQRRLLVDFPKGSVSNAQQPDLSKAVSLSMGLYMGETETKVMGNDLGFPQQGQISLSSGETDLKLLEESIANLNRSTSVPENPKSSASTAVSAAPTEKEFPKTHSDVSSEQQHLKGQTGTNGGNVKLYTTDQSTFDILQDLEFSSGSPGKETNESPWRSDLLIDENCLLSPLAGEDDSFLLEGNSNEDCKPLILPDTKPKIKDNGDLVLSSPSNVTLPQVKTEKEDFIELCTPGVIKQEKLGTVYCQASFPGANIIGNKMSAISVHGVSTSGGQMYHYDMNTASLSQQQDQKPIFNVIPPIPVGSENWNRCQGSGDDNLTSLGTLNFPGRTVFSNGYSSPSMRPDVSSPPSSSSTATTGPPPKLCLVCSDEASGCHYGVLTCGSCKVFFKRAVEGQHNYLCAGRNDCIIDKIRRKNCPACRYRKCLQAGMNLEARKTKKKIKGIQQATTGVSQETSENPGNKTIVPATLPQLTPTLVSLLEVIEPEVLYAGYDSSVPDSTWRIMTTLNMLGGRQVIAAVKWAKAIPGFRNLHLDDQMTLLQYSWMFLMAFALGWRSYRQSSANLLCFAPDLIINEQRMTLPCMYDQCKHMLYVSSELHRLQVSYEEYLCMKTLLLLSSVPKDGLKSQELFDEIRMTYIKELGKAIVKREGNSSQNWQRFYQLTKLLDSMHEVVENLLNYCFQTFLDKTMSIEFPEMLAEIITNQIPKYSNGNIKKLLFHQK

CC(=O)SC[C@@H](Cc1ccccc1)C(=O)NCC(=O)OCc1ccccc1
inactive: Potency [1] | Potency [2] | Potency [3] | Potency [4] | Potency [5] | Potency [6] | fluorescence, relative to Rose Bengal [7] 0.374% [at 18.6 µM] | fluorescence, % of fluorescein control [8] 0.0221% [at 18.6 µM] | fluorescence, % of triamterene [9] -0.317% [at 18.6 µM] | fluorescence, % of fluorescent control [10] -1.15% [at 18.6 µM] | fluorescence, % of fluorescein [11] -0.0812% [at 18.6 µM] | fluorescence, % of fluorescent control [12] 0.0019% [at 18.6 µM] | activity change [13] -0.0233% [at 18.6 µM] | fluorescence, % of fluorescent control [14] 0.587% [at 18.6 µM] | fluorescence, % of Rose Bengal [15] -0.444% [at 18.6 µM] | fluorescence, % of fluorescent control [16] -0.074% [at 18.6 µM] | fluorescence, % of fluorescent control [17] 0.351% [at 18.6 µM] | Potency [18] | Potency [19]

Cc1cc(N)c(S(=O)(=O)O)cc1Cl
inactive: Potency [1] | Potency [2] | Potency [3] | Potency [4] | Potency [5] | Potency [6] | Potency [7] | Potency [8] | Potency [9] | Potency [10] | outcome [11] | Potency [12] | outcome [13] | Potency [14] | Potency [15] | Potency [16] | Potency [20] | Potency [17]

NNC(=O)c1cccc(C(=O)NN)c1
inactive: Potency [1] | Potency [2] | Potency [3] | Potency [4] | Potency [5] | Potency [7] | Potency [8] | Potency [9] | outcome [11] | outcome [13] | Potency [14] | Potency [15] | Potency [16] | Potency [20] | Potency [17] | Potency [18]

Oc1cccc2cc3cccc(O)c3c(O)c12
inactive: Potency [1] | Potency [2] | Potency [3] | Potency [4] | Potency [5] | Potency [7] | Potency [8] | Potency [9] | Potency [10] | outcome [11] | Potency [12] | outcome [13] | Potency [14] | Potency [16] | Potency [17] | Potency [18] | Potency [19]

CCC(C)(C)C1CCCCC1OC(C)=O (centres undefined)
inactive: Potency [1] | Potency [2] | Potency [3] | Potency [4] | Potency [5] | Potency [7] | Potency [8] | Potency [9] | outcome [11] | Potency [12] | outcome [13] | Potency [14] | Potency [15] | Potency [16] | Potency [20] | Potency [17]

NC(=O)NS(=O)(=O)c1ccc(N)cc1
inactive: Potency [1] | Potency [2] | Potency [3] | Potency [4] | Potency [5] | Potency [7] | Potency [8] | Potency [9] | Potency [10] | outcome [11] | Potency [12] | outcome [13] | Potency [14] | Potency [15] | Potency [16] | Potency [20] | Potency [17] | Potency [18]
